Laboratory results from PubChem BioAssay (NCATS).
Results filed as inconclusive are left out. Where a call stands in place of a potency, no number is given. Active and inactive are the calls of the source. Unless noted, the call rests on the fitted dose curve; in most records, active means well fitted inhibition curve with a large enough effect; inconclusive means small, poorly fitted or top-dose-only effect; inactive means flat fitted curve, though single readings scatter.

target: T1, Tyrosine-protein phosphatase non-receptor type substrate 1 (Homo sapiens) + Leukocyte surface antigen CD47 (Homo sapiens) (UniProt P78324+Q08722); assay: CD47-SIRPalpha protein protein interaction - LANCE assay qHTS validation (AID 1347057; active means well fitted curve in the direction sought with a large enough effect in the signal ratio, with a control signal flat, not every such curve was filed as active; the % refers to the signal ratio); conditions: Recombinant CD47-His / biotin-SIRPalpha, TR-FRET ratio; series mostly up to 38.3 µM
Summary of the method: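 Inhibition of soluble CD47/SIRPalpha ectodomain association by titrated compounds, measured as 665/615 nm time-resolved FRET ratio after sequential 30 min room-temperature incubations.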

T1 sequence (P78324 whole entry, looked up, the tested form may be a part): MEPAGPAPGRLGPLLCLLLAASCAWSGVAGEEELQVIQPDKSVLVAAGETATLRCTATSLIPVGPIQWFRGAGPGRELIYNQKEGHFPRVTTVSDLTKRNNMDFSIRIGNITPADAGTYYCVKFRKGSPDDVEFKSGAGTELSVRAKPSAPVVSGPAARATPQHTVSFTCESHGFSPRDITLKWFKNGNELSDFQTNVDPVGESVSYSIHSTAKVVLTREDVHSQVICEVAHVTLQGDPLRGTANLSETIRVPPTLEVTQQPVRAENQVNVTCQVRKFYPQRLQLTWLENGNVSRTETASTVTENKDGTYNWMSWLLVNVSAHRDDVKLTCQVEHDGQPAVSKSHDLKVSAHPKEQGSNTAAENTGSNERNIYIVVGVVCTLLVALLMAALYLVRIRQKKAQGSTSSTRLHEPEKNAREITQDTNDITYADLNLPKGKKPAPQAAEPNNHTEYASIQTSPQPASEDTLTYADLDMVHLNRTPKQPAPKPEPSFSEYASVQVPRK
T1 sequence (Q08722 whole entry, looked up, the tested form may be a part): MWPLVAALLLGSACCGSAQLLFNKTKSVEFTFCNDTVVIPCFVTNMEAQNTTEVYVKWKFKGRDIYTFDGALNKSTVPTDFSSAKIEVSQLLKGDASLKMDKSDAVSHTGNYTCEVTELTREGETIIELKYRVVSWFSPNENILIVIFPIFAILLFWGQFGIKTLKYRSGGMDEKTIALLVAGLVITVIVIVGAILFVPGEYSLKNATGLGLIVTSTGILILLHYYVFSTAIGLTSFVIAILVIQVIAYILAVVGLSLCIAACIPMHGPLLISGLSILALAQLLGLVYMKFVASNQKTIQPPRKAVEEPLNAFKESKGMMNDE

SMILES | outcome
CCOC(=O)C(C)(C)Oc1ccc(Cl)cc1 | inactive
O=C(CCCN1CCC(O)(c2ccc(Cl)cc2)CC1)c1ccc(F)cc1 | inactive
CC(C)(Oc1ccc(C2CC2(Cl)Cl)cc1)C(=O)O (stereo not drawn) | inactive
Cn1cnc2c1c(=O)[nH]c(=O)n2C | inactive
O=C1N(c2ccccc2)c2ccccc2C1(Cc1ccncc1)Cc1ccncc1 | inactive
Nc1c2c(nc3ccccc13)CCCC2 | inactive
COc1ccc2c(c1)c(CC(=O)O)c(C)n2C(=O)c1ccc(Cl)cc1 | inactive
CCC1(c2ccccc2)C(=O)NCNC1=O | inactive
CCOC(=O)c1ncn2c1CN(C)C(=O)c1cc(F)ccc1-2 | inactive
N[C@@H](Cc1c[nH]c2ccc(O)cc12)C(=O)O | inactive
COc1ccc(C2CNC(=O)C2)cc1OC1CCCC1 (stereo not drawn) | inactive
C[C@H]1c2cccc(O)c2C(O)=C2C(=O)[C@]3(O)C(O)=C(C(N)=O)C(=O)[C@@H](N(C)C)[C@@H]3[C@@H](O)[C@@H]21 | inactive
NS(=O)(=O)c1cc2c(cc1Cl)NCNS2(=O)=O | inactive
CN(C)CCOC(c1ccccc1)c1ccccc1 | inactive
CN1C2CCC1CC(OC(=O)C(CO)c1ccccc1)C2 (stereo not drawn) | inactive
COc1ccc2[nH]cc(CCNC(C)=O)c2c1 | inactive
CN(C)c1nc(N(C)C)nc(N(C)C)n1 | inactive
Nc1nc2c(ncn2COC(CO)CO)c(=O)[nH]1 | inactive
O=c1c(-c2ccc(O)cc2)coc2cc(O)cc(O)c12 | inactive
NCCc1cnc[nH]1 | inactive
COc1ccccc1OCCNCC(O)COc1cccc2[nH]c3ccccc3c12 (stereo not drawn) | inactive
CC(C)Cc1ccc(C(C)C(=O)O)cc1 (stereo not drawn) | inactive
CCN1CCCC1CNC(=O)c1cc(S(=O)(=O)CC)c(N)cc1OC (stereo not drawn) | inactive
O=C(C1CCCCC1)N1CC(=O)N2CCc3ccccc3C2C1 (stereo not drawn) | inactive
O=C(c1ccc(OCCN2CCCCC2)cc1)c1c(-c2ccc(O)cc2)sc2cc(O)ccc12 | inactive
CC(C)(C)C(=O)Oc1ccc(S(=O)(=O)Nc2ccccc2C(=O)NCC(=O)O)cc1 | inactive
Cc1cn([C@H]2C=C[C@@H](CO)O2)c(=O)[nH]c1=O | inactive
Nc1ccn([C@H]2CC[C@@H](CO)O2)c(=O)n1 | inactive
Cc1ccc(-c2cc(C(F)(F)F)nn2-c2ccc(S(N)(=O)=O)cc2)cc1 | inactive

target: T1, Tyrosine-protein phosphatase non-receptor type substrate 1 (Homo sapiens) + Leukocyte surface antigen CD47 (Homo sapiens); assay: CD47-SIRPalpha protein protein interaction - HTRF assay qHTS validation (AID 1347058; active means well fitted curve in the direction sought with a large enough effect in the signal ratio, not every such curve was filed as active; the % refers to the signal ratio); conditions: TR-FRET HTRF CD47-His / biotin-SIRPalpha binding, ratio 665/615; series mostly up to 38.3 µM
Summary of the method: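 Soluble extracellular domains (6His-CD47, Avi-tag-biotinylated SIRPalpha) in PBS pH 7.4 with 0.05% IGEPAL CA-630. Compounds were preincubated 30 min at RT with CD47 and anti-His-Eu, then SIRPalpha and SAV-XL665 were added. TR-FRET 665/615 ratio.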

SMILES | outcome
CCOC(=O)C(C)(C)Oc1ccc(Cl)cc1 | inactive
O=C(CCCN1CCC(O)(c2ccc(Cl)cc2)CC1)c1ccc(F)cc1 | inactive
CC(C)(Oc1ccc(C2CC2(Cl)Cl)cc1)C(=O)O (stereo not drawn) | inactive
Cn1cnc2c1c(=O)[nH]c(=O)n2C | inactive
O=C1N(c2ccccc2)c2ccccc2C1(Cc1ccncc1)Cc1ccncc1 | inactive
Nc1c2c(nc3ccccc13)CCCC2 | inactive
COc1ccc2c(c1)c(CC(=O)O)c(C)n2C(=O)c1ccc(Cl)cc1 | inactive
CCC1(c2ccccc2)C(=O)NCNC1=O | inactive
CCOC(=O)c1ncn2c1CN(C)C(=O)c1cc(F)ccc1-2 | inactive
N[C@@H](Cc1c[nH]c2ccc(O)cc12)C(=O)O | inactive
COc1ccc(C2CNC(=O)C2)cc1OC1CCCC1 (stereo not drawn) | inactive
C[C@H]1c2cccc(O)c2C(O)=C2C(=O)[C@]3(O)C(O)=C(C(N)=O)C(=O)[C@@H](N(C)C)[C@@H]3[C@@H](O)[C@@H]21 | inactive
NS(=O)(=O)c1cc2c(cc1Cl)NCNS2(=O)=O | inactive
CN(C)CCOC(c1ccccc1)c1ccccc1 | inactive
CN1C2CCC1CC(OC(=O)C(CO)c1ccccc1)C2 (stereo not drawn) | inactive
COc1ccc2[nH]cc(CCNC(C)=O)c2c1 | inactive
CN(C)c1nc(N(C)C)nc(N(C)C)n1 | inactive
Nc1nc2c(ncn2COC(CO)CO)c(=O)[nH]1 | inactive
O=c1c(-c2ccc(O)cc2)coc2cc(O)cc(O)c12 | inactive
NCCc1cnc[nH]1 | inactive
COc1ccccc1OCCNCC(O)COc1cccc2[nH]c3ccccc3c12 (stereo not drawn) | inactive
CC(C)Cc1ccc(C(C)C(=O)O)cc1 (stereo not drawn) | inactive
CCN1CCCC1CNC(=O)c1cc(S(=O)(=O)CC)c(N)cc1OC (stereo not drawn) | inactive
O=C(C1CCCCC1)N1CC(=O)N2CCc3ccccc3C2C1 (stereo not drawn) | inactive
CC(C)(C)C(=O)Oc1ccc(S(=O)(=O)Nc2ccccc2C(=O)NCC(=O)O)cc1 | inactive
Cc1cn([C@H]2C=C[C@@H](CO)O2)c(=O)[nH]c1=O | inactive
Nc1ccn([C@H]2CC[C@@H](CO)O2)c(=O)n1 | inactive

target: T1, Tyrosine-protein phosphatase non-receptor type substrate 1 (Homo sapiens) + Leukocyte surface antigen CD47 (Homo sapiens); assay: CD47-SIRPalpha protein protein interaction - Alpha assay qHTS validation (AID 1347059); conditions: AlphaScreen CD47-His/biotin-SIRPalpha binding, LOPAC; series mostly up to 38.3 µM
Summary of the method: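 SIRPalpha-biotin 25 nM + cpd, 30 min RT, dark; add CD47-His 12.5 nM, 30 min; add Ni-NTA/SAV beads 10 ug/mL, 30 min; AlphaScreen. Buffer PBS pH 7.4 + 0.05% IGEPAL CA-630. Non-biotinylated SIRPalpha as control inhibitor.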

SMILES | Potency | outcome
CCOC(=O)C(C)(C)Oc1ccc(Cl)cc1 | inactive | 
O=C(CCCN1CCC(O)(c2ccc(Cl)cc2)CC1)c1ccc(F)cc1 | inactive | 
CC(C)(Oc1ccc(C2CC2(Cl)Cl)cc1)C(=O)O (stereo not drawn) | inactive | 
Cn1cnc2c1c(=O)[nH]c(=O)n2C | inactive | 
O=C1N(c2ccccc2)c2ccccc2C1(Cc1ccncc1)Cc1ccncc1 | inactive | 
Nc1c2c(nc3ccccc13)CCCC2 | inactive | 
COc1ccc2c(c1)c(CC(=O)O)c(C)n2C(=O)c1ccc(Cl)cc1 | inactive | 
CCC1(c2ccccc2)C(=O)NCNC1=O | inactive | 
CCOC(=O)c1ncn2c1CN(C)C(=O)c1cc(F)ccc1-2 | inactive | 
N[C@@H](Cc1c[nH]c2ccc(O)cc12)C(=O)O | inactive | 
COc1ccc(C2CNC(=O)C2)cc1OC1CCCC1 (stereo not drawn) | inactive | 
NS(=O)(=O)c1cc2c(cc1Cl)NCNS2(=O)=O | inactive | 
CN(C)CCOC(c1ccccc1)c1ccccc1 |  | inactive
CN1C2CCC1CC(OC(=O)C(CO)c1ccccc1)C2 (stereo not drawn) | inactive | 
COc1ccc2[nH]cc(CCNC(C)=O)c2c1 | inactive | 
CN(C)c1nc(N(C)C)nc(N(C)C)n1 | inactive | 
Nc1nc2c(ncn2COC(CO)CO)c(=O)[nH]1 | inactive | 
O=c1c(-c2ccc(O)cc2)coc2cc(O)cc(O)c12 | inactive | 
NCCc1cnc[nH]1 | inactive | 
COc1ccccc1OCCNCC(O)COc1cccc2[nH]c3ccccc3c12 (stereo not drawn) | inactive | 
CC(C)Cc1ccc(C(C)C(=O)O)cc1 (stereo not drawn) | inactive | 
CCN1CCCC1CNC(=O)c1cc(S(=O)(=O)CC)c(N)cc1OC (stereo not drawn) | inactive | 
O=C(C1CCCCC1)N1CC(=O)N2CCc3ccccc3C2C1 (stereo not drawn) | inactive | 
CC(C)(C)C(=O)Oc1ccc(S(=O)(=O)Nc2ccccc2C(=O)NCC(=O)O)cc1 | inactive | 
Cc1cn([C@H]2C=C[C@@H](CO)O2)c(=O)[nH]c1=O | inactive | 
Nc1ccn([C@H]2CC[C@@H](CO)O2)c(=O)n1 | inactive | 
Cc1ccc(-c2cc(C(F)(F)F)nn2-c2ccc(S(N)(=O)=O)cc2)cc1 | inactive | 
